Data from PubChem BioAssay (NCATS).
Activity calls are given as the source filed them. Calls follow the shape of the full dose curve.

How the values were obtained:
Assay in all cases: Confirmatory Screen for Target Class Profiling of Small Molecule Inhibitors of Methyltransferases (AID 1745852); as to activity change, negative = inhibition: % is scaled to controls: 0 for no effect and ±100 for the full control effect
[1] = target: Guanidinoacetate N-methyltransferase (Homo sapiens) (UniProt Q14353); details: activity change, negative = inhibition: at 57.3 µM (top of the series) unless noted
[2] = target: Nicotinamide N-methyltransferase (Homo sapiens) (UniProt P40261); details: MTase-Glo luminescence, SAH detection, recombinant enzyme; measured here: NNMT max response; stronger effect = lower value
[3] = target: Phenylethanolamine N-methyltransferase (Homo sapiens) (UniProt P11086); details: MTase-Glo luminescence, SAH detection, recombinant enzyme; measured here: PNMT max response; stronger effect = lower value
Potency is read from the fitted curve at half-maximal effect.

Sequence of Phenylethanolamine N-methyltransferase (Homo sapiens) (P11086 whole entry, looked up): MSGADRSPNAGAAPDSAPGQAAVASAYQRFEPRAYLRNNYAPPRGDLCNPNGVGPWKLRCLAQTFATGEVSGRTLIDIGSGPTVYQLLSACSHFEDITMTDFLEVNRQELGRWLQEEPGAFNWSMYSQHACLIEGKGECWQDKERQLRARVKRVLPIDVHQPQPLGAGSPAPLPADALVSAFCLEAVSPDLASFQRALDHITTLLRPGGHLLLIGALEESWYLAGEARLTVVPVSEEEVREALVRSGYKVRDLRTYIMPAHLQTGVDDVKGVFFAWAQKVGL
Sequence of Nicotinamide N-methyltransferase (Homo sapiens) (P40261 whole entry, looked up): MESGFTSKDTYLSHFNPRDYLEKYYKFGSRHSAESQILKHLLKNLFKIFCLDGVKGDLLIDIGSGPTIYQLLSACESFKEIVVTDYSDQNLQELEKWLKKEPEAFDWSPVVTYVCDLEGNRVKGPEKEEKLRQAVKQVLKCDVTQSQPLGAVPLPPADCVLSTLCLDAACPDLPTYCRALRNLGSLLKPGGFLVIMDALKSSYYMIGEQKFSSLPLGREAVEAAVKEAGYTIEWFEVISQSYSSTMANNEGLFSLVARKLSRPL

Row | Structure (SMILES) | activity change, negative = inhibition [1] | activity [2] [%] | activity [3] [%] | Potency [1]
1 | N#Cc1ccc2[nH]cc(CCCCN3CCN(c4ccc5oc(C(N)=O)cc5c4)CC3)c2c1 | -4.3% | -49.2 | -11.6 | 
2 | Cc1cc(Nc2ccc(NC(=O)c3ccc(Nc4ccnc5ccccc45)cc3)cc2)nc(N)n1 |  | -17.6 | -11.7 | 30.4 µM (active)
3 | CC1=C(C(=O)OCc2ccccc2)C(c2ccc(-c3ccccc3)cc2)NC(=O)N1CCCCCC(=O)O (stereo not given) | 0% | -35.4 | 2.18 | 
4 | CN1CCN(C2CCC(n3cc(-c4ccc(Oc5ccccc5)cc4)c4c(N)ncnc43)CC2)CC1 (stereo not given) | 0% | -13.2 | -72 | 
5 | CC(C)[C@@](C)(O)[C@@H]1CN(c2nc(-c3[nH]nc4ncccc34)c(F)cc2Cl)CCN1 |  | -56.9 | -65.1 | 27.1 µM (active)
6 | CC(O)(CC(=O)O)CC(=O)OCc1ccc(O[C@@H]2O[C@H](CO)[C@@H](O)[C@H](O)[C@H]2O)cc1 (stereo not given in full) | 2.07% [at 29.8 µM] | 1.65 | 1.08 | 
7 | CCCNc1ccc2ncc(-c3ccc4[nH]ncc4c3)n2n1 |  | -46 | -45.4 | 8.57 µM (active)
8 | COc1ccc(C2(O)CCC(N3CC[C@@H](NC(=O)CNC(=O)c4cccc(C(F)(F)F)c4)C3)CC2)cn1 (stereo not given in full) | -4.96% | 0.219 | 0.417 | 
9 | COc1cc2nc(N3CCCC3)nc(NCCCCCN3CCCC3)c2cc1OC | 0.888% | -30.1 | -0.684 | 
10 | Cc1cc(N(C)C)ccc1-c1nc2ccc(-c3nc4ccc(N5CCN(C)CC5)cc4[nH]3)cc2[nH]1 | 0% | -5.28 | -3.42 | 
11 | c1cc(OCCCN2CCCCC2)ccc1CN1CCCCC1 | -2.14% | -0.228 | -0.509 | 
12 | O=C1CSc2ccccc2N1Cc1cccc(C(F)(F)F)c1 | -5.12% | -46.9 | -11.4 | 
13 | NCCCNc1ccc(Nc2nccc(Nc3cc(C4CC4)[nH]n3)n2)cc1 |  | -57.6 | -35.6 | 27.1 µM (active)
14 | c1cn2cc(-c3ccc4cn[nH]c4c3)nc(Nc3ccc(N4CCOCC4)cc3)c2n1 |  | -49.6 | -53.5 | 21.5 µM (active)
15 | COc1ccc(-c2cnc3ccc(NCc4ccc(S(N)(=O)=O)cc4)nn23)cc1OC |  | -24.2 | -27.8 | 38.3 µM (active)
16 | CC(=O)OC/C=C(\C)C(CC1C(C)=C(OC(C)=O)C(=O)C2C(C)(C)C(O)CCC12C)OC(C)=O (stereo not given) | -2.29% [at 29.8 µM] | -5.45 | -0.876 | 
17 | C=C[C@H]1[C@H](O[C@@H]2O[C@H](CO)[C@@H](O)[C@H](O)[C@H]2O)OC=C(C(=O)OC)[C@H]1CCOC(=O)c1cc(O)c(O)c(O)c1 | 1.49% [at 29.8 µM] | 0.422 | -11.3 | 
18 | CC1=C(CCC(C)O[C@@H]2O[C@H](CO)[C@@H](O)[C@H](O)[C@H]2O)C(C)(C)CCC1=O (stereo not given in full) | -3.78% | -4.03 | -0.201 | 
19 | C=C(C(=O)O)[C@@H]1CC[C@@]2(C)CC[C@H](O)[C@@]2(C(C)=O)C1 | -6.04% | -3.52 | -3.81 | 
20 | CC1=CC(=O)C2(OC3OC(C)C(O)C(OC(=O)/C=C/c4ccccc4)C3O)C=COC(OC3OC(CO)C(O)C(O)C3O)C12 (stereo not given) | -2.18% [at 19.1 µM] | -1.08 | 1.5 | 
21 | CN(C)c1nc(NC2CCC(NCCc3ccc(Br)cc3OC(F)(F)F)CC2)nc2ccccc12 (stereo not given) | -2.23% | -85 | -42.3 | 
22 | COc1cc(C(=O)NC2CCN(C)CC2)ccc1Nc1ncc2c(n1)N(C1CCCC1)CC(F)(F)C(=O)N2C |  | -23.8 | -20.9 | 27.1 µM (active)
23 | CC1CCC2(CO)C(C(=O)O)=CCCC2C1(C)CCc1ccoc1 (stereo not given) | 0% | 1.37 | 1.68 | 
24 | C[C@]12C[C@@H](O)[C@@H]3C[C@@]1(O[C@@H]1O[C@H](CO)[C@@H](O)[C@H](O)[C@H]1O)[C@]3(COC(=O)c1ccccc1)C(=O)O2 | 0.459% [at 29.8 µM] | 0 | 6.78 | 
25 | C=C(C(=O)O)C1CC(O)C2(C)CCCC(=C)C2C1 (stereo not given) | 0% | 4.87 | 3.46 | 
26 | COc1cc(OC)cc(C(=O)Nc2ccc(Cl)c(-c3nc4ccc(N(C)C)cc4[nH]3)c2)c1 | -3.69% | -8.83 | -5.51 | 
27 | CC(C)c1cc(CNc2nc(Nc3cc(C4CC4)[nH]n3)cc(N3CCN(C)CC3)n2)on1 | -5.05% | -12.7 | -6.69 | 
28 | C[C@@H](Oc1cc(-n2cnc3ccc(OC4CCN(C)CC4)cc32)sc1C(N)=O)c1ccccc1C(F)(F)F |  | -64.9 | -73.6 | 24.1 µM (active)
29 | CC(C)CCC1(O)C(=O)C(C)(C)C(O[C@@H]2O[C@H](CO)[C@@H](O)[C@H](O)[C@H]2O)C(C)(C)C1O (stereo not given in full) | -2.97% [at 29.8 µM] | -3.79 | -2.04 | 
30 | CC1(C)[C@@H](O)CC[C@]2(C)[C@H]3CC=C4[C@@H]5C[C@](C)(C(=O)O)CC[C@]5(C)CC[C@@]4(C)[C@]3(C)CC[C@@H]12 |  | -38.7 | -42.7 | 27.1 µM (active)
